E coli growth-1: reduces bacterial viability in AddAB counter-screen; inhibition, % at 11.9 µM; E. coli V3065 growth, OD600 absorbance, 18 h; actives 0.27% (n = 330,000);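 active means inhibition above the campaign's mean inhibition across all tested compounds plus 3 SD, cut at about 9.9% in these data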;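 further: uninfected addAB+ strain grown without phage in ampicillin broth; 0% = DMSO wells and 100% = ciprofloxacin 0.95 µg/ml wells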
phage Ecoli inh: E. coli growth loss with phage present. growth absorbance. inhibition, % at 11.9 µM. actives 0.26% (n = 360,000); in the data active means inhibition above about 11%
Tat transport: blocks Tat-dependent protein export in E. coli | E. coli MC4100 TorA-mCherry Tat export, fluorescence | inhibition, % at 10 µM | actives 0.036% (n = 340,000) | AID 488895;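 active means mean replicate inhibition at least 50% and at least half of replicates individually reaching 50%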;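 further: exported cargo escapes ClpAP degradation while cytoplasmic cargo is degraded and loses fluorescence; 0% = median of neutral control wells and 100% = median of NaSCN control wells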
E coli growth-2: E. coli growth inhibition; actives 0.21% (n = 330,000); Escherichia coli growth, OD600, 23 h; stronger effect = lower value; OD600 absorbance (test concentration not listed); AID 1053175;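 active means OD600 absorbance below the run mean of sample wells minus 3.6 SD, in any replicate, cut at about 0.56 in these data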
AddAB inh: less growth of phage-infected E. coli with AddAB; actives 0.29% (n = 330,000); E. coli expressing H. pylori AddAB, absorbance growth; AID 435030; inhibition, % at 11.9 µM; in the data active means inhibition above about 12%;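 further: 0% = vehicle wells of infected cells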
* = called active by the depositor; x = no result given. The list is not random: actives were taken first. Their share in the collection is about 0.5%.

SMILES	E coli growth-1	phage Ecoli inh	Tat transport	E coli growth-2	AddAB inh
O=Cc1ccc(O)c2ncccc12	x	x	0.3	0.093*	x
CCn1cc(C(=O)NC2CCCCC2C)c(=O)c2ccc(C)nc21 (stereo unspecified)	1.9	2.0	2.4	0.0585*	6.8
CN1CCN(C(c2cccs2)c2nnnn2Cc2ccc(F)cc2)CC1 (stereo unspecified)	-1.7	1.4	1.5	0.446*	0.7
O=C(CCN1CCOCC1)NNC(=S)NC(=O)c1ccccc1	-0.2	-4.2	-14.6	0.528*	3.9
O=Cc1ccc2ccc3cccnc3c2n1	5.5	2.1	-13.1	0.684	4.7
Cc1cc(=O)[nH]c(SCC(=O)Nc2ccc(Br)cc2)c1C#N	8.2	8.4	-8.5	0.514*	9.8
CC1(C)c2ccccc2N2CCC(=O)NC21C=Cc1ccco1 (stereo unspecified)	x	x	x	0.646	x
COc1ccc(/C=C/C(O)=C(\C#N)c2nnc(N3CCOCC3)n2-c2ccccc2)cc1OC	-1.4	0.5	-6.7	0.426*	1.1
Cc1ccc(-n2[nH]c(C)c(C=Nc3ccc(S(=O)(=O)Nc4nccs4)cc3)c2=O)cc1	8.5	x	x	0.658	12.6*
COc1ccc(C(=O)NN=Cc2cc3ccccc3[nH]c2=O)cc1	x	x	x	0.698	x
N#Cc1ccc(-c2nc3ccc(Br)cc3c(=O)n2O)cc1	-2.0	-2.0	-2.4	0.649	-0.6
c1ccc(N2CCN(c3nc(NCc4ccco4)c4ccccc4n3)CC2)cc1	0.3	2.1	-0.4	0.703	6.6
NC(=S)N/N=C/c1ccccc1O	1.6	2.0	2.9	x	2.6
Oc1c(CN2CCc3ccccc3C2)cc(Cl)c2cccnc12	0.2	x	0.2	0.429*	11.3
Nc1c(Cl)ncnc1N/N=C/c1ccnc2ccccc12	-1.5	2.7	-3.2	x	2.7
NCCCCCNC(=O)c1[nH]cnc1C(=O)NC(Cc1ccccc1)C(=O)OCc1ccccc1 (stereo unspecified)	x	x	x	0.696	x
COc1ccc(-c2ccc3c(c2)S(=O)(=O)c2cccc(C(=O)NCC4CCCO4)c2C3=O)cc1OC (stereo unspecified)	x	x	x	0.671	x
CCn1cc(C(=O)O)c(=O)c2cnc(N3CCN(C(=S)NC(=O)c4ccccc4)CC3)nc21	-0.6	-5.6	3.5	0.407*	2.7
O=C(CN1C(=O)COc2ccccc21)NNC(=O)Nc1ccccc1F	-1.4	1.9	-6.4	0.693	3.2
CCn1cc(C(=O)O)c(=O)c2cc(Br)ccc21	0.5	-0.2	-0.8	0.557*	0.2
Cc1nc(N)nc(N)c1Oc1ccc(Cl)cc1	x	4.5	-2.2	0.519*	x
O=[N+]([O-])c1cccc2nc3ccccc3c(NCCCn3ccnc3[N+](=O)[O-])c12	x	16.1*	1.6	x	x
O=c1[nH]sc2ccccc12	x	3.6	-0.8	0.0655*	x
COc1cc(C=Nn2cnnc2)ccc1OC(=O)c1ccncc1	x	x	x	0.706	x
CC1(C)CC(=O)C=C(NCCN2CCN(C(=O)Nc3ccccc3)CC2)C1	-1.9	1.6	52.3*	0.642	-0.7
SMILES	E coli growth-1	phage Ecoli inh	Tat transport	E coli growth-2	AddAB inh
CC(C)c1cc(C(=O)NN=Cc2cccnc2)n[nH]1	x	x	x	0.681	x
CCCCCCn1c2c(c(=N)c3c1CCC3)CCC2	0.6	3.1	-9.6	0.604	1.6
Cc1cc(C)nc(SCC(=O)Nc2ccc(N3CCOCC3)cc2)n1	0.8	2.7	-1.8	0.679	4.8
COC(=O)c1c(NC(=O)Cc2cccs2)sc2c1CCC(C)C2 (stereo unspecified)	-0.8	0.3	6.5	0.697	2.9
COC(CNc1ncnc2sc(-c3ccccc3)cc12)OC	-2.1	0.0	58.2*	0.658	-0.2
CCCCCCCCCn1c2c(c(=N)c3c1CCC3)CCC2	10.5*	x	-10.8	0.494*	5.0
Cn1nc(-c2ccc(Cl)cc2)nc2c(=O)n(C)c(=O)nc1-2	8.4	x	-11.8	0.48*	7.8
CCOc1ccc2oc(C(=O)O)c(C)c2c1	1.6	2.3	-7.6	0.712	1.5
COc1cccc(-c2nnc(NC(=O)c3ccc(Cl)s3)o2)c1	0.0	-1.2	-15.5	0.474*	8.7
CCCCNC(=S)Nc1ccc(Cl)cc1	1.6	2.6	-3.3	0.649	2.9
Nc1nc(Cl)nc2c1ncn2C1OC(CO)C(O)C1O (stereo unspecified)	x	3.9	x	0.673	x
CC12CCC(C(=O)N(CSC(=S)N/N=C\c3ccccc3Cl)C1=O)C2(C)C (stereo unspecified)	10.7*	4.8	2.5	x	4.1
Cc1cccc2c1Sc1ccc(Cl)cc1CC2N1CCNCC1 (stereo unspecified)	0.0	x	x	0.394*	3.0
Nc1nonc1-n1nnc(C(=O)NN=Cc2ccncc2)c1-c1cccs1	x	x	x	0.663	x
Cc1ccccc1-n1c(SCC(=O)NN=Cc2sccc2C)nc2ccccc2c1=O	x	x	x	0.703	x
O=C(Cc1cccs1)NNC(=S)NC(=O)c1ccco1	-4.6	2.2	-4.9	0.315*	-5.0
Cc1ccsc1C=CC1=NCCCN1C	x	x	x	0.659	x
O=C(NNC(=O)c1cc2ccccc2o1)c1ccncc1	-0.5	4.2	4.9	0.644	-1.8
O=C(NCCSc1c[nH]c2ccccc12)c1c(F)cccc1F	0.5	-0.5	2.3	0.65	-0.8
CCn1cc(C=NNS(=O)(=O)c2ccc(OC)cc2)c(C)n1	x	x	x	0.717	x
Cc1ccc(-c2ccc(C3C4C=CCC[C@@]4(C)C(=O)N3Cc3ccccc3)c(F)c2)cc1 (stereo partly specified)	x	x	x	0.724	x
O=C(N/N=C/c1ccccc1)c1ccc2c(c1)OCO2	1.0	2.5	4.6	x	4.7
CCn1cc(C=C2SC(=O)N(CC(=O)Nc3ccc4c(c3)OCO4)C2=O)c2ccccc21	x	x	x	0.694	x
CC(=O)c1cccc(N(CC(=O)NCCc2ccccc2)C(=O)c2csnn2)c1	-0.4	0.5	-6.5	0.534*	3.8
CC(C)c1ccc2c(c1)C(N1CCNCC1)Cc1ccc(F)cc1S2 (stereo unspecified)	1.0	3.6	x	0.128*	0.9
SMILES	E coli growth-1	phage Ecoli inh	Tat transport	E coli growth-2	AddAB inh
CN(C)c1nc(NCc2ccccc2)nc(NN=Cc2ccc(Br)cc2)n1	x	x	x	0.719	x
COc1cc(C(C)=NNC(=O)CN2CCN(S(=O)(=O)c3ccc(C)cc3)CC2)ccc1O	x	x	x	0.676	x
Cc1c(NC(=O)COc2ccc3ccccc3c2)c(=O)n(-c2ccccc2)n1C	2.3	1.6	x	0.521*	1.6
O=C(Nc1cccnc1)Nc1ccc(F)c(Cl)c1	0.2	6.5	-8.9	0.535*	1.6
CN1CCN(C(=O)C2=C[C@@H](c3ccccc3)C[C@@H](OCc3ccc(CO)cc3)O2)CC1	-1.6	1.2	-11.4	x	0.0
Cc1ccc(-c2cc(C(=O)Nc3ccncc3)c3ccccc3n2)cc1	0.8	2.7	2.4	0.709	-0.9
O=C(COc1c(Br)cc(Br)c2cccnc12)N1CCc2ccccc2C1	-8.6	x	2.8	0.439*	-3.4
NC(N)=NN=Cc1ccc(OCc2ccc(Cl)cc2Cl)cc1	x	x	x	0.0475*	x
COc1ccc(C(=O)c2cnc(N=CN(C)C)s2)cc1	x	x	x	0.615	x
